Potency data for 7 molecules are collected here from PubChem BioAssay (Tox21).

The target of assay [1] is Gonadotropin-releasing hormone receptor (Homo sapiens) (UniProt P30968). Put plainly: Human gonadotropin-releasing hormone receptor (GnRHR) small molecule agonists, calcium flux assay in GnRHR-HEK293 cells (AID 1920063). Also: nearly all actives have a fitted effect of over 35% in size. An outline of the steps: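 Stable human GnRHR HEK293 line. 18 h plating, then calcium dye for 1 h at 37 C. Agonist-mode compound addition from DMSO stocks; fluorescence monitored 3 min.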

The target of assay [2] is KiSS-1 receptor (Homo sapiens) (UniProt Q969F8). Put plainly: Human kisspeptin (KISS1R) small molecule agonists, calcium flux assay in KISS1R-HEK293 cells (AID 1920064; active = well fitted curve in the direction sought with a large enough effect in the repeat runs; an effect the other way counts as inactive or inconclusive). The method, boiled down: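 After overnight (18 h) culture at 37 C/5% CO2, human KISS1R-HEK293 cells received calcium dye for 1 h, then test compound; emission at 540 nm (excitation 480 nm) was tracked for 3 min.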

The nature of assay [3]: G protein-coupled receptor (GPCR) small molecule agonists, calcium flux assay: HEK293 wild type cell line counter screen (AID 1920065). An outline of the steps: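 Following 18 h incubation at 37 C/5% CO2, plates got calcium dye for 1 h; compounds, ATP or DMSO were then pinned in and fluorescence followed kinetically (480/540 nm).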
A short description of assay [4]: p53 small molecule agonists, cell-based qHTS assay with human liver microsomes (AID 1963577). The method, boiled down: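 Cells carrying a p53-responsive bla reporter were rested 5 h (37 C, 5% CO2) before compound transfer. Human liver microsomes plus NADPH, 0.5 mg/mL final apiece, supplied metabolism during the 16 h 37 C exposure.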
(qHTS replaces the single test concentration by a dilution series.)

Assay [5] can be described thus: p53 small molecule agonists, cell-based qHTS assay with rat liver microsomes (AID 1963578). An outline of the steps:
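Fluorescence from a beta-lactamase reporter under a p53 response element was measured after cells had been incubated 16 h at 37 C with test compound and rat liver microsomes plus NADPH (0.5 mg/mL final each).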

The nature of assay [6]: p53 small molecule agonists, cell-based qHTS assay with human liver microsomes: qHTS cell viability counter screen (AID 1963579). Also: nearly all actives have a fitted effect of over 45% in size. An outline of the steps:
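Seed p53RE-bla cells at 4,000 per well; incubate 5 h at 37 C; add compound, human liver microsomes and NADPH; incubate 16 h at 37 C; add CellTiter-Glo; after 30 min at room temperature, read luminescence.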

Assay [7] is described as follows: p53 small molecule agonists, cell-based qHTS assay with rat liver microsomes: qHTS cell viability counter screen (AID 1963580). Also: nearly all actives have a fitted effect of over 45% in size. The method, boiled down: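 Cytotoxicity counter screen: intracellular ATP measured by CellTiter-Glo luminescence in the same wells as the beta-lactamase reporter read, on HCT-116 p53RE-bla cells exposed 16 h at 37 C to compounds with rat liver microsomes and NADPH, each 0.5 mg/mL final.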

The nature of assay [8]: p53 small molecule agonists, cell-based qHTS assay: qHTS cell viability counter screen (AID 1963581). Also: nearly all actives have a fitted effect of over 45% in size. The method, boiled down: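 qHTS counter screen: 16 h compound exposure at 37 C of p53RE-bla HCT-116 cells (4,000 per well, seeded 5 h prior), cell viability by ATP luminescence.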
Assay [9] is described as follows: p53 small molecule agonists, cell-based qHTS assay (AID 1963582; active = well fitted activation curve with a large enough effect in the signal ratio in the repeat runs, not every such curve was filed as active; the % refers to the signal ratio). An outline of the steps:
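Measured: fluorescence from cleaved LiveBLAzer substrate. System: p53RE-bla cells, 16 h compound treatment at 37 C, 2 h substrate step at room temperature.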

For assay [10], the target named is 5-hydroxytryptamine receptor 2A (Homo sapiens) (UniProt P28223). Put plainly: 5-hydroxytryptamine receptor 2A (HTR2A) small molecule antagonists, cell-based qHTS assay (AID 1963586). Also: nearly all actives have a fitted effect of over 45% in size. The method, boiled down:
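CHO cells stably expressing human HTR2A were plated for 18 h at 37 C, then loaded with calcium dye for 1 h. Compounds were preincubated 5 min at room temperature before DOI (4 nM solution) was added. Kinetic fluorescence was read for 3 min.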

Assay [11] has the same target. Put plainly: 5-hydroxytryptamine receptor 2A (HTR2A) small molecule agonists, cell-based qHTS assay (AID 1963587). Also: nearly all actives have a fitted effect of over 30% in size. An outline of the steps: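 CHO cells stably expressing human HTR2A, plated 18 h, loaded with calcium dye 1 h at 37 C. Agonist mode: compounds added and intracellular calcium fluorescence recorded kinetically for 2 min at 1 sec intervals.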
The target of assay [12] is Muscarinic acetylcholine receptor M1 (Homo sapiens) (UniProt P11229). Put plainly: Cholinergic receptor muscarinic 1 (CHRM1) small molecule antagonists, cell-based qHTS assay (AID 1963588). Also: nearly all actives have a fitted effect of over 40% in size. An outline of the steps: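 Compounds were tested at 15 concentrations in three independent runs. Dye-loaded CHRM1-CHO cells were exposed 5 min at room temperature before stimulation by acetylcholine added at 50nM. Intracellular calcium was read kinetically on FDSS for 3 min.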

Assay [13] shares this target. Put plainly: Cholinergic receptor muscarinic 1 (CHRM1) small molecule agonists, cell-based qHTS assay (AID 1963589). Also: nearly all actives have a fitted effect of over 35% in size. An outline of the steps: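 Kinetic fluorescence (1 s intervals) of calcium-sensitive dye in human M1 CHO cells after compound addition; cells pre-incubated 18 h at 37 C/5% CO2 and dye-loaded 1 h.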
Assay [14] in a line: cAMP Responsive Elements (CRE) small molecule agonists, cell-based qHTS assay (AID 1963590). The method, boiled down: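 Test agents in DMSO were incubated 3 h at 37 C/5% CO2 with CRE-bla HEK 293T cells seeded 18 h earlier; LiveBLAzer B/G FRET substrate was added and read after 2 h at room temperature.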
Assay [15] is described as follows: cAMP Responsive Elements (CRE) small molecule antagonists, cell-based qHTS assay (AID 1963591; active = well fitted inhibition curve with a large enough effect in the signal ratio in the repeat runs, not every such curve was filed as active; the % refers to the signal ratio). The method, boiled down:
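Reporter line CRE-bla HEK 293T in dialyzed-FBS DMEM; cells preincubated 18 h, treated 3 h with compound plus NKH477 (0.25 uM final); LiveBLAzer FRET, 2 h RT.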

The target in assay [16] is Beta-2 adrenergic receptor (Homo sapiens) (UniProt P07550). Put plainly: Adrenergic beta2 receptor (ADRB2) small molecule antagonists, cell-based qHTS assay (AID 1963592). Also: series mostly up to about 92 µM; nearly all actives have a fitted effect of over 50% in size. The method, boiled down: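 Assay format: CHO-ADRB2 cells, 18-20hr seeding at 37C/5% CO2, then compound plus 1nM isoproterenol agonist mix for 0.5hr RT. Homogeneous time-resolved fluorescence cAMP detection after 1hr, expressed as 665/615 nm ratio.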

Assay [17] shares this target. Put plainly: Adrenergic beta2 receptor (ADRB2) small molecule agonists, cell-based qHTS assay (AID 1963593).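 Also: CHO cells stably overexpressing human ADRB2.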 The method, boiled down:
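CHO cells stably over-expressing ADRB2 were plated overnight at 37C, then dosed with compounds plus a stimulation mix containing 100uM IBMX and 25uM Ro-20-1724 for 0.5hr at room temperature. cAMP was measured by HTRF competition, 1hr.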

Assay [18] addresses D(2) dopamine receptor (Homo sapiens) (UniProt P14416). Put plainly: Dopamine D2 receptor (DRD2) small molecule agonists, cell-based qHTS assay (AID 1963594). Also: nearly all actives have a fitted effect of over 35% in size. Also: potency is read from the fitted curve at half-maximal effect. An outline of the steps: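 HEK293 cells stably expressing human DRD2, pre-treated with PDE inhibitor Ro20-1724 (0.1 mM final) and compound 10 min at room temperature, then stimulated with NKH477 (200nM […]) for 30 min. cAMP read by HTRF (665/620 nm).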

Assay [19] shares this target. Put plainly: Dopamine D2 receptor (DRD2) small molecule antagonists, cell-based qHTS assay (AID 1963595; active = well fitted inhibition curve with a large enough effect in the signal ratio in the repeat runs, with a control signal flat; the % refers to the signal ratio). An outline of the steps: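 Stable D2 receptor HEK293 line, 24 h after seeding. Compound preincubated 10 min, then quinpirole (12 nM) with forskolin analogue NKH477 (200 nM), 30 min, room temperature. Detection by time-resolved FRET of cAMP.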
Assay [20] can be described thus: Nuclear factor erythroid 2-related factor 2/antioxidant responsive element (Nrf2/ARE) small molecule agonists: qHTS cell viability counter screen in human keratinocytes (AID 1919968; active = well fitted curve in the direction sought with a large enough effect in the repeat runs; an effect the other way counts as inactive or inconclusive; also: nearly all actives have a fitted effect of over 55% in size). The method, boiled down: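 Stably transfected HaCaT (KeratinoSens), 1,500/well. Test agents in DMSO were applied for 23 h, 37 C/5% CO2. CellTiter-Fluor was incubated 1 h before the fluorescence read.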

“And” between values parts separate entries of the source, which are not always exact repeats. Equal entries are not always repeated. Unmarked numbers belong to inactive results. Inconclusive results are not listed. The source made the active and inactive calls. Unless noted, calls follow the shape of the full dose curve.

Chain of Gonadotropin-releasing hormone receptor (Homo sapiens) (P30968 whole entry, looked up): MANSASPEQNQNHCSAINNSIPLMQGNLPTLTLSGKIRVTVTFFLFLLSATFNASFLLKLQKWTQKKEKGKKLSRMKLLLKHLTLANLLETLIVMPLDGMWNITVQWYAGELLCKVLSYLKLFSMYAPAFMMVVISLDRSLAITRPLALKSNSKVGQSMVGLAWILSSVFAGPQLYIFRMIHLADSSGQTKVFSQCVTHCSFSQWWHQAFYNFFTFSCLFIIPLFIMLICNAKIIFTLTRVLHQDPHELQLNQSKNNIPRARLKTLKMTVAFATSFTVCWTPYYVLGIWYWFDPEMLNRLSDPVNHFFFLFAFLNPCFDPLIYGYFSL
Chain of 5-hydroxytryptamine receptor 2A (Homo sapiens) (P28223 whole entry, looked up): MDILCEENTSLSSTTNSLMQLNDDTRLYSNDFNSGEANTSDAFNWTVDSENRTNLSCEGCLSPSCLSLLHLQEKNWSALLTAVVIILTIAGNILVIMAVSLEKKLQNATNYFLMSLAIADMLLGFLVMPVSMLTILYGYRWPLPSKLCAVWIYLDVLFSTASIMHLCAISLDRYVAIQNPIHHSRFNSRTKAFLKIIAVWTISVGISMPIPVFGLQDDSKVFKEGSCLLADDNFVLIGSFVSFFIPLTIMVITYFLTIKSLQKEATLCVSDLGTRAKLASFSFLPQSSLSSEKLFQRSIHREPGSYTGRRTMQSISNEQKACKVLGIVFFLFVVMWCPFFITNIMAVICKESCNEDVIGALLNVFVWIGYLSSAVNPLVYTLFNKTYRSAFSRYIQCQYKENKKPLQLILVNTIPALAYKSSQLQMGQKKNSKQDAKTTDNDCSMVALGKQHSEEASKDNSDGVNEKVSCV
Chain of Beta-2 adrenergic receptor (Homo sapiens) (P07550 whole entry, looked up): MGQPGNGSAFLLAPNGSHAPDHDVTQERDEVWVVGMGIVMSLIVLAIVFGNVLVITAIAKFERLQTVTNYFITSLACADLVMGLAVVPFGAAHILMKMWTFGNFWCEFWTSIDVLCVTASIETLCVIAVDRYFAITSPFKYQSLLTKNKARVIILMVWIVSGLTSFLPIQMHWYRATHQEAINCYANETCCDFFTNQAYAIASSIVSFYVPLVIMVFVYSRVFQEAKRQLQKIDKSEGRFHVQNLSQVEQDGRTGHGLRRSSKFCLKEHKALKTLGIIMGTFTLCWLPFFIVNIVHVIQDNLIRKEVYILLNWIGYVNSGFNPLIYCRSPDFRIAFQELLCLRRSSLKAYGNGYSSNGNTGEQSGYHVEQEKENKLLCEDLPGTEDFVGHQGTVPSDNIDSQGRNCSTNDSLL
Chain of KiSS-1 receptor (Homo sapiens) (Q969F8 whole entry, looked up): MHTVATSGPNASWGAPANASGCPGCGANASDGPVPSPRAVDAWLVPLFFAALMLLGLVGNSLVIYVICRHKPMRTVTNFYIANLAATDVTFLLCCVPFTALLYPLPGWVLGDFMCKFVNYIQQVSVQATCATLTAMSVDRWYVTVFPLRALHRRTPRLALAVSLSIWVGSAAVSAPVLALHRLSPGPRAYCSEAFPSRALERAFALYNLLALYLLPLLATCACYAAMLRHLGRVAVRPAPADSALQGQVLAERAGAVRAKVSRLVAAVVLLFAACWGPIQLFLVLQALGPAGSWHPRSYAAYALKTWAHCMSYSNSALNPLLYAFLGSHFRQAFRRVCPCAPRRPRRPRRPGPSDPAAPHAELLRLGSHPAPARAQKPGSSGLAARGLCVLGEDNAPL
Chain of D(2) dopamine receptor (Homo sapiens) (P14416 whole entry, looked up): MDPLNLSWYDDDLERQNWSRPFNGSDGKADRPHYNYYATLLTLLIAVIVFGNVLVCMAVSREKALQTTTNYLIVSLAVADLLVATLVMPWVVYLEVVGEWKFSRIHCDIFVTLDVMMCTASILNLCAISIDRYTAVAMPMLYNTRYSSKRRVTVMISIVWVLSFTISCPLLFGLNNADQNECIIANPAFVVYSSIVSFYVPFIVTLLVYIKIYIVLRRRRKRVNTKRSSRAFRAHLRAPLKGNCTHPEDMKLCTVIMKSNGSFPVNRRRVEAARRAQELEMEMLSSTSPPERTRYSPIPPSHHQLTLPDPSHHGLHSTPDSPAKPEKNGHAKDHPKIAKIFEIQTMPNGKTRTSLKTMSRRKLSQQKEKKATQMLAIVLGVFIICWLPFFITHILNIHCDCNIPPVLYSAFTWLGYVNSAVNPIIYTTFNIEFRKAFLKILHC
Chain of Muscarinic acetylcholine receptor M1 (Homo sapiens) (P11229 whole entry, looked up): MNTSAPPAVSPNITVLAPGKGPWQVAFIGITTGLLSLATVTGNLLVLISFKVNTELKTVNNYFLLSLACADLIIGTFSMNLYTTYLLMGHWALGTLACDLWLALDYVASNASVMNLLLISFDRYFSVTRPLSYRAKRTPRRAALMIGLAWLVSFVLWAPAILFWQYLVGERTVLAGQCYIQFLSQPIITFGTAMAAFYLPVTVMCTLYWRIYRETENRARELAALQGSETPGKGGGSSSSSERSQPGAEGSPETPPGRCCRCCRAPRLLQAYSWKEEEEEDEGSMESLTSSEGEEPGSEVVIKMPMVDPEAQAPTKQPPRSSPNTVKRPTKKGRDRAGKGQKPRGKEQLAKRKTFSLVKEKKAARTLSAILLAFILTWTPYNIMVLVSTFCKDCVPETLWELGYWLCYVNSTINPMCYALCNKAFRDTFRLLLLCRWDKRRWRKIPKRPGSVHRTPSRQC

As to `ClC1=C(Cl)C(Cl)(Cl)C(Cl)=C1Cl`, the Potency result in assay [1], in [2], in assay [3], in assay [4], in assay [5] and in assay [6] was “inactive” throughout. In addition, the Potency result in [7], in assay [8], in assay [9], in assay [10], in assay [11] and in assay [12] was “inactive” each time. For the same molecule, the Potency entry in assay [13], in assay [14], in assay [15], in [16], in [17] and in assay [18] was “inactive” in each case. The Potency entry in [19] is “inactive”.
In the case of `CC(COc1ccccc1)N(CCCl)Cc1ccccc1` (stereo not given), the Potency entry in [20], in assay [1], in [2], in assay [3], in assay [4] and in assay [5] was “inactive” in each case. For the same molecule, the Potency result in assay [6], in assay [7], in [9], in assay [11], in assay [12] and in [13] was “inactive” each time. Also, the Potency entry in assay [14], in [15], in [16], in assay [17] and in assay [19] was “inactive” in each case. Further, the Potency in [18] was 13.2 µM (active) and 7.22 µM (active).
`NC=O`: the Potency entry in assay [20], in [1], in [2], in assay [3], in [6] and in [7] was “inactive” in each case. The Potency entry in [8], in [10], in assay [11], in assay [12], in assay [13] and in [14] was “inactive” throughout. Further, the Potency result in assay [15], in [16], in [18] and in assay [19] was “inactive” throughout.
With `C1N2CN3CN1CN(C2)C3`, the Potency entry in [20], in assay [1], in assay [2], in assay [3], in assay [4] and in assay [5] was “inactive” each time. Also, the Potency entry in assay [7], in [8], in assay [9], in assay [10], in [11] and in assay [12] was “inactive” in each case. In addition, the Potency result in [13], in assay [14], in assay [15], in assay [16], in assay [17] and in assay [18] was “inactive” in each case. Also, in assay [19], the Potency result was “inactive”.
Turning to `CN(C)CCCN`, the Potency entry in assay [20], in assay [1], in [2], in [3], in [4] and in assay [6] was “inactive” in each case. Moreover, the Potency result in assay [7], in [8], in assay [9], in [10], in [11] and in assay [12] was “inactive” each time. For the same molecule, the Potency entry in assay [13], in [15], in assay [16], in assay [17], in [18] and in assay [19] was “inactive” in each case.
For `OC[C@H]1O[C@@H](Oc2ccc(O)cc2)[C@H](O)[C@@H](O)[C@@H]1O`, the Potency entry in [20], in [3], in [4], in [5], in [6] and in [7] was “inactive” throughout. Besides, the Potency result in assay [8], in assay [9], in assay [10], in [11], in assay [12] and in [13] was “inactive” throughout. In addition, the Potency result in assay [14], in assay [16], in [17], in [18] and in assay [19] was “inactive” in each case.
In the case of `CC(=O)CC(C)(C)O`, the Potency entry in [20], in [2], in assay [3], in assay [4], in assay [5] and in assay [6] was “inactive” throughout. For the same molecule, the Potency entry in assay [7], in assay [8], in assay [9], in assay [10], in assay [11] and in [12] was “inactive” each time. The Potency entry in assay [13], in [14], in assay [15], in [16], in [18] and in [19] was “inactive” each time.
